Assay results published in PubChem BioAssay (NCATS).
Records with an inconclusive call do not appear. A call without a number means that no potency is given here. Activity calls are given as the source filed them. The call rests on the fitted dose curve; in most records, active means well fitted curve in the direction sought with a large enough effect; inconclusive means small, poorly fitted or top-dose-only effect, or another doubt; inactive means no such curve, though single readings can be large; an effect the other way counts as inactive or inconclusive.

Tested on: not listed separately
Experiment: Primary fluorescence-based thiol-reactive (MSTI) qHTS assay for identification of artifact compounds. (AID 1845221); further: nearly all actives have a fitted effect of over 65% in size; further: potency means the concentration at half of the fitted maximal effect
Conditions: MSTI thiol-reactivity probe, 1 h; series mostly up to 53.8 µM
Procedure, shortened: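 Probe: MSTI 4 uM, PBS pH 7.4, 2% DMSO. Incubation 1 h, RT, light-protected. Readout fluorescence 525/598 nm.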

SMILES	Potency
O=S1(=O)CCN(Cc2cc(NCC3CCOCC3)c3[nH]c(-c4ccccc4)cc3c2)CC1	1.19 µM (active)
O=C(c1ccccc1)c1c(O)cc(O)cc1O[C@@H]1O[C@H](CO)[C@@H](O)[C@H](O)[C@H]1O	13.1 µM (active)
CC(C)C[C@H](CO)Nc1nc(S[C@@H](C)c2ccccc2)nc2nc(N)sc12	inactive
O=C(c1ccc(Cl)cc1)N1CCN(c2ccnc3cc(Cl)ccc23)CC1	inactive
Cc1c[nH]c2ncnc(N3CCC(CN)(C(=O)Nc4cccc(OC(=O)N(C)C)c4)CC3)c12	inactive
C=CC(=O)Nc1cccc(Nc2nc(Nc3ccc(OCCOC)cc3)ncc2F)c1	4.74 µM (active)
Cc1c(OCc2cccc(-c3ccc(C(=O)O)cc3)c2)cc2c(c1C)C(=O)C(C1CCCC1)C2 (stereo unspecified)	inactive
COc1c(CCC(=O)O)cccc1O[C@@H]1O[C@H](CO)[C@@H](O)[C@H](O)[C@H]1O	13.1 µM (active)
C[C@]12CC[C@@H]3c4ccc(O)c(O)c4CC[C@H]3[C@@H]1CCC2=O	0.947 µM (active)
CCOC(=O)N1CCC(CN(Cc2ccc(Cl)cc2)Cc2ccc([N+](=O)[O-])s2)C1 (stereo unspecified)	13.4 µM (active)
C=C1C(OC2OC(CO)C(O)C(O)C2O)CC2C(C)(C)C(O)CCC2(C)C1CC/C(C)=C\COC(=O)CC(=O)O (stereo unspecified)	inactive
Fc1ccc2c(CCNCc3cccc(OCC(F)(F)C(F)F)c3)c[nH]c2c1	inactive
COc1ccc(CCN(C)CCCOc2nsc(-c3ccccc3)n2)cc1OC	inactive
COc1cc2c(Nc3cc(F)c(Cl)c(Cl)c3)ncnc2cc1OCC1CCCN(C)CCC1	inactive
CC1(C)CC[C@]2(C(=O)O[C@@H]3O[C@H](CO)[C@@H](O)[C@H](O)[C@H]3O)CC[C@]3(C)C(=CCC4[C@@]5(C)CC[C@H](O[C@@H]6O[C@H](C(=O)O)[C@H](O)[C@H](O)[C@H]6O)C(C)(C)C5CC[C@]43C)[C@@H]2C1 (stereo partly specified)	inactive
CC(C)(C[C@@](O)(Cc1cc2ccncc2[nH]1)C(F)(F)F)c1cc(F)ccc1O	inactive
CC[C@H]1CN(c2nc(N)c(C(N)=O)nc2Cl)CCN1C1CCN(Cc2ccc(Cl)cc2)CC1	inactive
CN1CCN(Cc2ccc(NC(=O)Cc3ccc(Oc4cc(NC(=O)C5CC5)ncn4)cc3)cc2C(F)(F)F)CC1	inactive

SMILES	Potency
COc1ccc(CCc2nc3c(C)c(-c4c(C)noc4C)c(C)cc3n2CCN2CCOCC2)cc1	inactive
Cc1nnc(C[C@@H]2C=C(c3ccc(Cl)cc3)c3ccccc3-n3c(C)nnc32)o1	inactive
O=C(O)CSc1cc(NS(=O)(=O)c2ccc(Br)cc2)c2ccccc2c1O	0.474 µM (active)
CC(=O)OC/C(=C/C(=O)O)CC[C@@H]1C(C=O)=CC[C@@H]2C(C)(C)CCC[C@@]12C	inactive
CN(C)CC1CCn2c(c(C3=C(c4cn(C)c5ccccc45)C(=O)NC3=O)c3ccccc32)C1 (stereo unspecified)	inactive
Nc1ncnc2c1c(-c1ccc(Oc3ccccc3)cc1)nn2[C@@H]1CCCNC1	inactive
CC(=O)[C@H]1CC[C@H]2[C@@H]3CC=C4C[C@@H](OS(=O)(=O)O)CC[C@]4(C)[C@H]3CC[C@]12C	inactive
Cc1cc(NC(=O)c2cccc(NC(=O)/C=C/CN(C)C)c2)ccc1Nc1nccc(-c2cccnc2)n1	inactive
COc1ccc(NC(=O)c2ccc(-c3ccc(C(=N)N)cc3C)cc2)cc1N1CCN(C)CC1	inactive
COC(=O)CC1OC(C)C2=C(O)c3c(O)cccc3C(=O)C23OC13 (stereo unspecified)	3.29 µM (active)
N#Cc1ccc(Nc2nc(-c3ccc(O)cc3O)cs2)cc1C(F)(F)F	2.99 µM (active)
Cc1nc(C#Cc2ccnc(Cl)c2)c(C)n1-c1ccc(F)cc1	inactive
CCCc1cc2c(N3CCN(C4=NCC(C)(C)S4)CC3)ncnc2s1	inactive
CCNC(=O)C#Cc1ccc2c(C(=Nc3ccc(CN(C)C)cc3)c3ccccc3)c(O)[nH]c2c1	inactive
COc1cccc(-c2cn(-c3ccc(CCN4CCC(O)CC4)cc3)c3ncnc(N)c23)c1	inactive
Nc1nc(NC2CC2)cc(-c2cccc(Cl)c2Cl)n1	inactive
O=C(Nc1ccc(C(F)(F)F)cn1)N1CCN(c2ncccc2C(F)(F)F)CC1	inactive

Tested on: Nanoluciferase (engineered Oplophorus gracilirostris luciferase)
Experiment: Primary Nanoluciferase (NLuc) qHTS assay for identification of artifact compounds. (AID 1845222);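 further: NLuc secreted into diluted conditioned medium of S16 cells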
Conditions: NLuc-conditioned medium, Nano-Glo luminescence, 5 min; series mostly up to 54.1 µM
Procedure, shortened: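 Concentration-response data were obtained by luminescence after 5 min with Nano-Glo substrate at 1:100. The enzyme was diluted S16 NLuc-expressing cell medium, preincubated with compound for 15 min at RT. Curves were fitted with a 4-parameter Hill model.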

SMILES	Potency
O=S1(=O)CCN(Cc2cc(NCC3CCOCC3)c3[nH]c(-c4ccccc4)cc3c2)CC1	inactive
CC(C)C[C@H](CO)Nc1nc(S[C@@H](C)c2ccccc2)nc2nc(N)sc12	inactive
O=C(c1ccc(Cl)cc1)N1CCN(c2ccnc3cc(Cl)ccc23)CC1	inactive
Cc1c[nH]c2ncnc(N3CCC(CN)(C(=O)Nc4cccc(OC(=O)N(C)C)c4)CC3)c12	inactive
C=CC(=O)Nc1cccc(Nc2nc(Nc3ccc(OCCOC)cc3)ncc2F)c1	inactive
Cc1c(OCc2cccc(-c3ccc(C(=O)O)cc3)c2)cc2c(c1C)C(=O)C(C1CCCC1)C2 (stereo unspecified)	inactive
COc1c(CCC(=O)O)cccc1O[C@@H]1O[C@H](CO)[C@@H](O)[C@H](O)[C@H]1O	inactive
C[C@]12CC[C@@H]3c4ccc(O)c(O)c4CC[C@H]3[C@@H]1CCC2=O	inactive
CCOC(=O)N1CCC(CN(Cc2ccc(Cl)cc2)Cc2ccc([N+](=O)[O-])s2)C1 (stereo unspecified)	inactive
C=C1C(OC2OC(CO)C(O)C(O)C2O)CC2C(C)(C)C(O)CCC2(C)C1CC/C(C)=C\COC(=O)CC(=O)O (stereo unspecified)	inactive
Fc1ccc2c(CCNCc3cccc(OCC(F)(F)C(F)F)c3)c[nH]c2c1	inactive
COc1ccc(CCN(C)CCCOc2nsc(-c3ccccc3)n2)cc1OC	inactive
COc1cc2c(Nc3cc(F)c(Cl)c(Cl)c3)ncnc2cc1OCC1CCCN(C)CCC1	inactive
CC1(C)CC[C@]2(C(=O)O[C@@H]3O[C@H](CO)[C@@H](O)[C@H](O)[C@H]3O)CC[C@]3(C)C(=CCC4[C@@]5(C)CC[C@H](O[C@@H]6O[C@H](C(=O)O)[C@H](O)[C@H](O)[C@H]6O)C(C)(C)C5CC[C@]43C)[C@@H]2C1 (stereo partly specified)	inactive
CC(C)(C[C@@](O)(Cc1cc2ccncc2[nH]1)C(F)(F)F)c1cc(F)ccc1O	inactive
CC[C@H]1CN(c2nc(N)c(C(N)=O)nc2Cl)CCN1C1CCN(Cc2ccc(Cl)cc2)CC1	inactive

SMILES	Potency
CN1CCN(Cc2ccc(NC(=O)Cc3ccc(Oc4cc(NC(=O)C5CC5)ncn4)cc3)cc2C(F)(F)F)CC1	inactive
COc1ccc(CCc2nc3c(C)c(-c4c(C)noc4C)c(C)cc3n2CCN2CCOCC2)cc1	inactive
Cc1nnc(C[C@@H]2C=C(c3ccc(Cl)cc3)c3ccccc3-n3c(C)nnc32)o1	inactive
CC(=O)OC/C(=C/C(=O)O)CC[C@@H]1C(C=O)=CC[C@@H]2C(C)(C)CCC[C@@]12C	inactive
Nc1ncnc2c1c(-c1ccc(Oc3ccccc3)cc1)nn2[C@@H]1CCCNC1	inactive
CC(=O)[C@H]1CC[C@H]2[C@@H]3CC=C4C[C@@H](OS(=O)(=O)O)CC[C@]4(C)[C@H]3CC[C@]12C	inactive
COc1ccc(NC(=O)c2ccc(-c3ccc(C(=N)N)cc3C)cc2)cc1N1CCN(C)CC1	inactive
COC(=O)CC1OC(C)C2=C(O)c3c(O)cccc3C(=O)C23OC13 (stereo unspecified)	inactive
N#Cc1ccc(Nc2nc(-c3ccc(O)cc3O)cs2)cc1C(F)(F)F	inactive
Cc1nc(C#Cc2ccnc(Cl)c2)c(C)n1-c1ccc(F)cc1	inactive
CCCc1cc2c(N3CCN(C4=NCC(C)(C)S4)CC3)ncnc2s1	inactive
CCNC(=O)C#Cc1ccc2c(C(=Nc3ccc(CN(C)C)cc3)c3ccccc3)c(O)[nH]c2c1	inactive
COc1cccc(-c2cn(-c3ccc(CCN4CCC(O)CC4)cc3)c3ncnc(N)c23)c1	inactive
Nc1nc(NC2CC2)cc(-c2cccc(Cl)c2Cl)n1	inactive
O=C(Nc1ccc(C(F)(F)F)cn1)N1CCN(c2ncccc2C(F)(F)F)CC1	inactive
